{"source": "PubChem BioAssay AID1053205", "about": "(Broad Institute, 2014)", "note": "Results with a measured potency or affinity are listed apart. Records with an inconclusive call do not appear. Calls of active or inactive are those of the source.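 How the source made its calls: active means compounds lowering the FRET ratio whose fitted half-maximal concentration is at most twice their top tested dose; inconclusive means flat partial drop between 30 and 70 percent, or bad fit; inactive means the rest.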"}
{"target": "Voltage-dependent L-type calcium channel subunit alpha-1D (Homo sapiens) (UniProt Q01668)", "sequence (Q01668 whole entry, looked up, the tested form may be a part)": "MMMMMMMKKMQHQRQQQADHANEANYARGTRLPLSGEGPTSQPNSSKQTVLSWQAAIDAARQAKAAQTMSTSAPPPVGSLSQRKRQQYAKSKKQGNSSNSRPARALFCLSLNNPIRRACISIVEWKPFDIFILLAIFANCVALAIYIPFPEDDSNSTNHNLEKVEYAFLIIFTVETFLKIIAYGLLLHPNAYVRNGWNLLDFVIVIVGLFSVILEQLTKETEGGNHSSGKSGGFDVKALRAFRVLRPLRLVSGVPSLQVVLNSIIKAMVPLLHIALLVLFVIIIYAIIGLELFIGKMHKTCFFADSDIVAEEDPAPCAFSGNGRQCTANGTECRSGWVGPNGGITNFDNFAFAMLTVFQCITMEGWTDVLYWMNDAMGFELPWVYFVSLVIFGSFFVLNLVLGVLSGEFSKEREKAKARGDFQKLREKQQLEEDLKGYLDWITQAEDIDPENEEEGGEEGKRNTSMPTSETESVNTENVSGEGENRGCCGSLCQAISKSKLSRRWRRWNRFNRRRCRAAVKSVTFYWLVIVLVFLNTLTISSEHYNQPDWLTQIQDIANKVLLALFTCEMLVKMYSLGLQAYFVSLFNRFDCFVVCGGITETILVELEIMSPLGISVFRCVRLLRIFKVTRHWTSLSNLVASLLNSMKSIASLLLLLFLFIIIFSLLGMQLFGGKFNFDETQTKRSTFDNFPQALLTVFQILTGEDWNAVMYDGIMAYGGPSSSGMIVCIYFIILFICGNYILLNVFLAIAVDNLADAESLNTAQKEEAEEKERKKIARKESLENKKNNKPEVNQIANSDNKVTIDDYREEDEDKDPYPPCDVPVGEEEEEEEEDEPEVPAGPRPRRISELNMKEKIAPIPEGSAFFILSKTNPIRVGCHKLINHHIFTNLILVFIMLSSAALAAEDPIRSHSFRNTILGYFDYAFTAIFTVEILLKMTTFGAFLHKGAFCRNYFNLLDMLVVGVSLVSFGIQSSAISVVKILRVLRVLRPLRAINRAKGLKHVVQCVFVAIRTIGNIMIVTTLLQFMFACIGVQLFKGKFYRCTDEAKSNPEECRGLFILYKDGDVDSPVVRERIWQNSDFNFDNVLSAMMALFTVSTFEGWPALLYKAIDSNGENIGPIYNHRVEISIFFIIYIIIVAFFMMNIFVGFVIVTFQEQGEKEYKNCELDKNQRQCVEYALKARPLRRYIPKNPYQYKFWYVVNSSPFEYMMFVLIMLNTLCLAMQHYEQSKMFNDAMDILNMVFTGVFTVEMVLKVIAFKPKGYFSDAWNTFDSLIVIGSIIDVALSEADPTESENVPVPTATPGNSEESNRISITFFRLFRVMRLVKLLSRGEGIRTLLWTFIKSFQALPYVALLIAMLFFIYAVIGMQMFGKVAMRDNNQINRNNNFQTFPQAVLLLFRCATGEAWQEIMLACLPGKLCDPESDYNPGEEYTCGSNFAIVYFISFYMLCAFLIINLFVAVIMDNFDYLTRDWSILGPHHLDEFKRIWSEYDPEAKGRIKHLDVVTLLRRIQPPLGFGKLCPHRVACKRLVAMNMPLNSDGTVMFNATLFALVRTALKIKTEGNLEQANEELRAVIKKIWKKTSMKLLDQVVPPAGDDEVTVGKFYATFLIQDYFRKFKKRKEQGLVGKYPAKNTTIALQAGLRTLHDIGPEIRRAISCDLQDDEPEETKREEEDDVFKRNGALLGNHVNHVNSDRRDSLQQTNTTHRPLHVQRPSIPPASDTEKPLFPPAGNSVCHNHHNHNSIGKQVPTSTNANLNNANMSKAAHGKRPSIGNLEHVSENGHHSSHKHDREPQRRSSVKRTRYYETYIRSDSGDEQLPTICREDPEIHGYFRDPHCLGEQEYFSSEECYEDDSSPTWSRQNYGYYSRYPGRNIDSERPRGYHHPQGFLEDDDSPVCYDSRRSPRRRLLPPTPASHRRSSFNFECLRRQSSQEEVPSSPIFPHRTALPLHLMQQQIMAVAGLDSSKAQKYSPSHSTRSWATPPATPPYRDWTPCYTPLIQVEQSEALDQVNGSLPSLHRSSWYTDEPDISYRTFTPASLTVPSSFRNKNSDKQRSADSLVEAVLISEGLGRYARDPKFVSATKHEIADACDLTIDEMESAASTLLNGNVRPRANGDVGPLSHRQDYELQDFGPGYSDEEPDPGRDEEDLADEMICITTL", "test": "disruptors of CaV1.3 IQ/ICDI domain association – cell-based, HEK293, YFP-IQ/CFP-ICDI FRET, cherry-picks, dose response (AID 1053205)", "conditions": "HEK293 YFP-IQ/CFP-ICDI FRET ratio, 10 min; series mostly up to 35 µM"}
{"compound": "CC1=C(C(=O)N2CCN(c3cc(C)ccc3C)CC2)C2(CCCCC2)OC1=O", "outcome": "inactive"}
{"compound": "Cc1c(C=O)c2ccccn2c1C(=O)c1cccs1", "outcome": "inactive"}
{"compound": "O=C(O)c1ccc(N/N=C/c2ccc(-c3ccccc3Cl)o2)cc1", "outcome": "inactive"}
{"compound": "CCN(CC)Cc1c(O)c(Cl)cc2c(C)cc(=O)oc12", "outcome": "inactive"}
{"compound": "CC(C)(C)c1csc(N/N=C/c2ccc(O)cc2)n1", "outcome": "inactive"}
{"compound": "CCOC(=O)c1c(C)n(C)c2ccc(OCC(O)CN3CCC(C)CC3)cc12", "note": "(stereo unspecified)", "outcome": "inactive"}
{"compound": "COc1ccc(C[C@H]2CN3C(=NC[C@@H]3Cc3ccccc3)N2CCNC(=O)CCC2CCCCC2)cc1", "outcome": "inactive"}
{"compound": "Cc1ccc(-c2nc3ccsc3c(=O)[nH]2)cc1", "outcome": "inactive"}
{"compound": "Cc1cc(CNC(=O)c2ccc3c(c2)OCO3)c2ccccc2n1", "outcome": "inactive"}
{"compound": "Cc1cc(-c2ccccc2)c2ccc(NC(=O)C(C)(C)C)nc2n1", "outcome": "inactive"}
{"compound": "CCOC(=O)C1CCCN(CCCc2ccccc2)C1", "note": "(stereo unspecified)", "outcome": "inactive"}
{"compound": "COc1ccc(C2CC(c3ccccc3)=NN2c2ccc(C(N)=O)cc2)cc1", "note": "(stereo unspecified)", "outcome": "inactive"}
{"compound": "O=[N+]([O-])c1cccc(-c2n[nH]c(=S)n2-c2ccc(Br)cc2)c1", "outcome": "inactive"}
{"compound": "CCC(=O)NCCCNc1nc2c(C)cccc2cc1C#N", "outcome": "inactive"}
{"compound": "CCOC(=O)c1oc2c(CN3CCN(CCO)CC3)c(O)c(CC)cc2c(=O)c1-c1nc2ccccc2s1", "outcome": "inactive"}
{"compound": "CC(=O)N=c1c(C#N)cc2c(=O)n3ccccc3nc2n1CCCOC(C)C", "outcome": "inactive"}
{"compound": "Cc1c(C(=O)NCc2cccc(C(F)(F)F)c2)sc(=O)n1Cc1ccc(C(=O)N(C)C)cc1", "outcome": "inactive"}
{"compound": "CCc1cccc(OC2OC(CO)C(O)C(O)C2NC(C)=O)c1", "note": "(stereo unspecified)", "outcome": "inactive"}
{"compound": "Nc1cccc2c1C(=O)N(c1ccccc1)C2=O", "outcome": "inactive"}
{"compound": "CCc1cccc(C)c1NC(=S)NCc1ccc2c(c1)cc(C)n2C", "outcome": "inactive"}
{"compound": "O=c1oc2cc(O)ccc2cc1S(=O)(=O)c1ccccc1", "outcome": "inactive"}
{"compound": "COc1ccccc1NS(=O)(=O)c1cc(NC(=O)CCNC(C)=O)ccc1C", "outcome": "inactive"}
{"compound": "O=c1[nH]c2ccccc2nc1/C=C/c1ccccc1", "outcome": "inactive"}
{"compound": "CCOCCCNc1c(CC)c(C)c(C#N)c2nc3ccccc3n12", "outcome": "inactive"}
{"compound": "CC(=O)NNc1cc(N2CCOCC2)nc(N2CCOCC2)n1", "outcome": "inactive"}
{"compound": "Cc1c(Nc2c3ccccc3nc3ccccc23)c(=O)n(-c2ccccc2)n1C", "outcome": "inactive"}
{"compound": "O=C(NS(=O)(=O)c1ccc(Cl)s1)c1ccccc1", "outcome": "inactive"}
{"compound": "O=C(/C=C/c1ccccc1)C1=C(O)C(=O)N(CCO)C1c1ccc2c(c1)OCO2", "note": "(stereo unspecified)", "outcome": "inactive"}
{"compound": "COc1ccccc1/C=N/Nc1nc(C)cc(=O)[nH]1", "outcome": "inactive"}
{"compound": "Cc1ccc(S(=O)(=O)c2cc3c(=O)n4ccccc4nc3n(C)c2=N)cc1", "outcome": "inactive"}
{"compound": "CCc1nc(SCC(=O)c2ccccc2)c2ccccc2n1", "outcome": "inactive"}
{"compound": "O=C(Nc1ccc(-c2ccco2)cc1)C1CCCN(Cc2ccco2)C1", "note": "(stereo unspecified)", "outcome": "inactive"}
{"compound": "CCCCn1nc(NC(=O)c2cccs2)c2cc3cc(OC)ccc3nc21", "outcome": "inactive"}
{"compound": "CN(C)/C=C/C(=O)c1c(F)cccc1F", "outcome": "inactive"}
{"compound": "COc1ccc(CCN=C(N)NS(=O)(=O)c2ccc(F)cc2)cc1", "outcome": "inactive"}
{"compound": "Cc1ccc(O)c(NC(=S)NC(=O)COc2ccc(Br)cc2)c1", "outcome": "inactive"}
